Records with an inconclusive call do not appear. Activity calls are given as the source filed them. The calls were made as follows, unless noted: active = hit-call score of the fitted dose curve at least 0.9, where 1 is the maximum; inconclusive = response in the unintended direction; inactive = score below 0.9.
Assays:
[1] = biological target: human RAR-related Orphan Receptor beta (RORb), RORB (gene 6096) (UniProt Q92753); assay: ATG_RORb_TRANS: Attagene TRANS-FACTORIAL HepG2 Assay for human RAR-related Orphan Receptor beta (RORb) (AID 2283010)
Chain of human RAR-related Orphan Receptor beta (RORb), RORB (gene 6096) (Q92753 whole entry, looked up, the tested form may be a part): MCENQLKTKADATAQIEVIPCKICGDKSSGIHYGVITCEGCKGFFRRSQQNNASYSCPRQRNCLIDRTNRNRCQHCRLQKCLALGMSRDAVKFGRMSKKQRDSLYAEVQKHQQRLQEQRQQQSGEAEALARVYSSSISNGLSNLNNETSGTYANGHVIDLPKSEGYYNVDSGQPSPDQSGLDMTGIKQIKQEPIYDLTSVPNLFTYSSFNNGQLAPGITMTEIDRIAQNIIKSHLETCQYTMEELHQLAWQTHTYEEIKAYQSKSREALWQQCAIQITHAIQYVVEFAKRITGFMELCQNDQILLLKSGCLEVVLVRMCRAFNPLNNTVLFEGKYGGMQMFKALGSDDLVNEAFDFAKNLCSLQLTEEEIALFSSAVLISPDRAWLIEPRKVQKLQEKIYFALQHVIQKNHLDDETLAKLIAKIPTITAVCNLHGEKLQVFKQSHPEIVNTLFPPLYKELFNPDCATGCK
Outline: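 HepG2 cells transiently transfected with GAL4-UAS reporter units expressing chimeric NR-Gal4 protein; reporter mRNA measured 24 h after dosing by RT-PCR, 6-FAM labelling and capillary electrophoresis. Gain-of-signal fitted relative to DMSO baseline.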

[2] = biological target: human RAR-related Orphan Receptor gamma (RORg), RORC (gene 6097) (UniProt P51449); assay: ATG_RORg_TRANS: Attagene TRANS-FACTORIAL HepG2 Assay for human RAR-related Orphan Receptor gamma (RORg) (AID 2283011)
Chain of human RAR-related Orphan Receptor gamma (RORg), RORC (gene 6097) (P51449 whole entry, looked up, the tested form may be a part): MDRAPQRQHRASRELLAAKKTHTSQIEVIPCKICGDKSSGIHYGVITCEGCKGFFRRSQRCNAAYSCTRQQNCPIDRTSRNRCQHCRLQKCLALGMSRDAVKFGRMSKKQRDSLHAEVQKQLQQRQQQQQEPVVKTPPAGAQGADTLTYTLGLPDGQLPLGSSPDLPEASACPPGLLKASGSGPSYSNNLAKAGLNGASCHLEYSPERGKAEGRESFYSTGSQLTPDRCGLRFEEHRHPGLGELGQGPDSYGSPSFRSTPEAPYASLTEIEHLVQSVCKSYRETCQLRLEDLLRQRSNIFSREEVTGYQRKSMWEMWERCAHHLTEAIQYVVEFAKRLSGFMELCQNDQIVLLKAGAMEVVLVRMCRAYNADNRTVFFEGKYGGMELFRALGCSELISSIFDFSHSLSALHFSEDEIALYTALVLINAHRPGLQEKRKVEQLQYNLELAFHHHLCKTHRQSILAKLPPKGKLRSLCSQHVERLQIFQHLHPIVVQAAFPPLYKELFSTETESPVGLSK
Outline: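 First, HepG2 liver cells were transfected with GAL4-UAS-driven reporter constructs and the RORg-Gal4 fusion. Next, they were treated with chemical for 24 h. Finally, reporter mRNA was quantified by RT-PCR and capillary electrophoresis, with upward activity fitted against DMSO.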

[3] = biological target: Retinoic acid receptor RXR-alpha (Homo sapiens) (UniProt P19793); assay: ATG_RXRa_TRANS: Attagene TRANS-FACTORIAL HepG2 Assay for human Retinoid X Receptor alpha (RXRa) (AID 2283012)
Chain of Retinoic acid receptor RXR-alpha (Homo sapiens) (P19793 whole entry, looked up, the tested form may be a part): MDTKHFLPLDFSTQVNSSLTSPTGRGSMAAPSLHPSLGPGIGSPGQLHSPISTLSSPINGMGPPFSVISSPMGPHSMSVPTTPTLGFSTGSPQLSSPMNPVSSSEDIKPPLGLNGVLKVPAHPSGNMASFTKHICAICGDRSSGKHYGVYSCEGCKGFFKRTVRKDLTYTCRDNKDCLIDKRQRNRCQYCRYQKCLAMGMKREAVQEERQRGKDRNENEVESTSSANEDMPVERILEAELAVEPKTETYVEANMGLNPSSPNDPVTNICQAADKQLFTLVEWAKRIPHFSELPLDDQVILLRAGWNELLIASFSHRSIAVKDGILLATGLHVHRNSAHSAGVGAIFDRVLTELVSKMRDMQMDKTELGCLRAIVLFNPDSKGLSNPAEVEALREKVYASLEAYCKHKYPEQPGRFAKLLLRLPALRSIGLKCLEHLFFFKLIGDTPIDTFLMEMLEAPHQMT
Outline: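 HepG2 cells transiently transfected with GAL4-UAS reporter units and chimeric RXRa-Gal4 protein, treated 24 h. Reporter mRNA measured by RT-PCR, fluorescent labelling, HpaI digestion and capillary electrophoresis. Induction fitted against DMSO.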

[4] = biological target: human Retinoid X Receptor beta (RXRb), RXRB (gene 6257) (UniProt P28702); assay: ATG_RXRb_TRANS: Attagene TRANS-FACTORIAL HepG2 Assay for human Retinoid X Receptor beta (RXRb) (AID 2283013)
Chain of human Retinoid X Receptor beta (RXRb), RXRB (gene 6257) (P28702 whole entry, looked up, the tested form may be a part): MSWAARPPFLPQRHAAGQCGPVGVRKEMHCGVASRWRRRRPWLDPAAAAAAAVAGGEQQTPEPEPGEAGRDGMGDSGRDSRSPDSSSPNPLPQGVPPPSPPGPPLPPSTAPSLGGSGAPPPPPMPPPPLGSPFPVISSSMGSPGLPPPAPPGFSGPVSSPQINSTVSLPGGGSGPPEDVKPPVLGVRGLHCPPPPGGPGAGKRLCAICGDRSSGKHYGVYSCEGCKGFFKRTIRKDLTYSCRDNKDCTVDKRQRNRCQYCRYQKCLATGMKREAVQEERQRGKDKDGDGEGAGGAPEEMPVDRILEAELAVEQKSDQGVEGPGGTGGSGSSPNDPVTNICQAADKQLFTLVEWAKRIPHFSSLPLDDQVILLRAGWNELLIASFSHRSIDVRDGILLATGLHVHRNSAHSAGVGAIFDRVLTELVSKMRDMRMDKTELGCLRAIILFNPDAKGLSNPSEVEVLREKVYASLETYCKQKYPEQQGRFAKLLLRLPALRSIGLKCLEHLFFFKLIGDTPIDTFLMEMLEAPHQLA
Outline: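 HepG2 cells were transiently transfected with multiplexed GAL4-UAS reporters and a chimeric RXRb-Gal4 construct, then exposed for 24 h. Reporter mRNA was quantified by RT-PCR, FAM labeling, HpaI digestion and capillary electrophoresis; gain of signal was scored against DMSO.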

[5] = biological target: human Thyroid Receptor alpha (THRa1), THRA (gene 7067) (UniProt P10827); assay: ATG_THRa1_TRANS: Attagene TRANS-FACTORIAL HepG2 Assay for human Thyroid Receptor alpha (THRa1) (AID 2283014)
Chain of human Thyroid Receptor alpha (THRa1), THRA (gene 7067) (P10827 whole entry, looked up, the tested form may be a part): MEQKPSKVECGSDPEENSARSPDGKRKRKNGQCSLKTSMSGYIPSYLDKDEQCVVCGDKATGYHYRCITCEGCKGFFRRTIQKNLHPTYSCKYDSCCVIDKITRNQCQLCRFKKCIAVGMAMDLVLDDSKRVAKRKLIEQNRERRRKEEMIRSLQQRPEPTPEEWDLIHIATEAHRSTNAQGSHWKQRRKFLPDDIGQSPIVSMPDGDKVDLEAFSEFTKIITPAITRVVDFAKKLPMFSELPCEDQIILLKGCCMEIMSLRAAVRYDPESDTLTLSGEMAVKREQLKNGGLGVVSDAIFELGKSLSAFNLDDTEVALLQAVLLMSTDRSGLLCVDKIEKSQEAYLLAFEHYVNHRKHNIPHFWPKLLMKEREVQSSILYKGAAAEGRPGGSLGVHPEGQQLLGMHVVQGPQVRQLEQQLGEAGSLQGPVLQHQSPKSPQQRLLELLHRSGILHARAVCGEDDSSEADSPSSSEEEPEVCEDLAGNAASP
Outline: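 Reporter transcript induction, read by capillary electrophoresis of 6-FAM-labelled RT-PCR products, reflects activity of a transfected THRa1-Gal4 fusion in HepG2 liver cells. Cells were dosed for 24 h; activity was fitted in the positive direction against DMSO.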

[6] = read-out: E-selectin (Homo sapiens) (UniProt P16581); assay: BSK_3C_Eselectin: BioMAP Diversity Plus: 3C Assay for Eselectin Biomarker Activity (AID 2283015; active = hit-call score of the fitted dose curve at least 0.9, where 1 is the maximum; inactive = score below 0.9); details: primary human endothelial cells (HUVEC); actives raise or lower the signal
Outline: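 ELISA read-out of E-selectin on endothelial monolayers after 24 h chemical treatment. Human umbilical vein primary cells served as the system, with DMSO defining baseline activity for bidirectional fitting.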

[7] = read-out: Monocyte Chemoattractant Protein-1 (MCP1), CCL2 (gene 6347); assay: BSK_3C_MCP1: BioMAP Diversity Plus: 3C Assay for Monocyte Chemoattractant Protein-1 (MCP1) Biomarker Activity (AID 2283017; active = hit-call score of the fitted dose curve at least 0.9, where 1 is the maximum; inactive = score below 0.9); details: primary human endothelial cells (HUVEC); actives raise or lower the signal
Outline: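 ELISA read-out of MCP-1 from human umbilical vein endothelial cell cultures harvested 24 h post-dosing. Gain or loss of signal was fitted relative to DMSO.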

[8] = read-out: Monocyte Chemoattractant Protein-1 (MCP1), CCL2 (gene 6347); assay: BSK_4H_MCP1: BioMAP Diversity Plus: 4H Assay for Monocyte Chemoattractant Protein-1 (MCP1) Biomarker Activity (AID 2283018; active = hit-call score of the fitted dose curve at least 0.9, where 1 is the maximum; inactive = score below 0.9); details: primary human endothelial cells (HUVEC); actives raise or lower the signal
Outline: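 Human umbilical vein endothelial cells (4H system) exposed to chemicals for 24 h in 96-well format. MCP-1 measured by ELISA; bidirectional fitting against DMSO, with SRB total-protein staining in parallel cultures for cytotoxicity.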

[9] = read-out: Human Leukocyte Antigen - DR isotype (HLADR), HLA-DRA (gene 3122); assay: BSK_3C_HLADR: BioMAP Diversity Plus: 3C Assay for Human Leukocyte Antigen - DR isotype (HLADR) Biomarker Activity (AID 2283019; active = hit-call score of the fitted dose curve at least 0.9, where 1 is the maximum; inactive = score below 0.9;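 also: ELISA of cell-surface HLA-DR on HUVEC 24 h after dosing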); details: primary human endothelial cells (HUVEC); actives raise or lower the signal
Outline: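 ELISA readout of surface HLA-DR on human umbilical vein endothelium, taken 24 h after chemical treatment. Gain- and loss-of-signal were both fitted relative to DMSO.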

Measured: AC50

Chain of E-selectin (Homo sapiens) (P16581 whole entry, looked up): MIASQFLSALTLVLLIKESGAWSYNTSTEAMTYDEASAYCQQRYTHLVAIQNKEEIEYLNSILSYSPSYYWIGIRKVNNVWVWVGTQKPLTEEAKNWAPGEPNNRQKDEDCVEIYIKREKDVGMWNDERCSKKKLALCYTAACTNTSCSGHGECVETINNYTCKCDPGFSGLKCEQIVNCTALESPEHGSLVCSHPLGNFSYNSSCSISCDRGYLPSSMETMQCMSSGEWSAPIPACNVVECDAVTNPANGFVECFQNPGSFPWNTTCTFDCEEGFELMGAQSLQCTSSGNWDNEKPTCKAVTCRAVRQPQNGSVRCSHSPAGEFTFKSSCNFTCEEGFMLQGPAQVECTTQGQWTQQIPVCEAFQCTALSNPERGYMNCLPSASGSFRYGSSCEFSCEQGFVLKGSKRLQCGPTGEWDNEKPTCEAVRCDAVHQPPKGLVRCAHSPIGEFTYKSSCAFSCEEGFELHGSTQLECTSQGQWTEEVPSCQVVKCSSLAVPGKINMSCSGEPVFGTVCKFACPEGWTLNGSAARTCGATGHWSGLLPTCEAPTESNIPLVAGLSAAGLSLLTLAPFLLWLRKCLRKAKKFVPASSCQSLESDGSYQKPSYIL

Cc1cccc(O)c1
inactive: [1] | [2]

CC(=O)Nc1cc(S(=O)(=O)O)cc2cc(S(=O)(=O)O)c(N=Nc3ccccc3)c(O)c12
inactive: [1] | [2] | [3] | [4] | [5]

CN(C)C
inactive: [1]

CC(=O)c1ccc2ccccc2c1
inactive: [1] | [2] | [3] | [4] | [5]

Cc1cc(O)c(C)c(C)c1O
inactive: [1] | [2] | [3] | [4]

Nc1cc([N+](=O)[O-])ccc1C(=O)O
inactive: [1] | [2] | [3]

CCCCCCCCSCc1cc(C)c(O)c(CSCCCCCCCC)c1
inactive: [1] | [2] | [3] | [4] | [5]

CCC=C(C)C=O
inactive: [1] | [2] | [3] | [5]
active: [4] 26.6 µM

CC(=O)CCC(=O)O
inactive: [1] | [2] | [3] | [4] | [5]

Cc1ccc(C(C)(C)O)cc1
inactive: [1] | [2] | [3]

CC1(C)CC(N)CC(C)(CN)C1 (stereo unspecified)
inactive: [1] | [2] | [3] | [4]

C=CCOCC(O)CO (stereo unspecified)
inactive: [1] | [2]

[Cu+]
inactive: [1] | [2] | [3] | [5]

CC(=O)c1ccc(O)cc1
inactive: [1] | [2] | [3] | [4] | [5]

Nc1ccc(N)c([N+](=O)[O-])c1
inactive: [1] | [2] | [3] | [4] | [5] | [7] | [8] | [9]
active: [6] 13.6 µM

CCc1cccc(O)c1
inactive: [1] | [2] | [3] | [5]

CCCCC1CCCCC(=O)O1 (stereo unspecified)
inactive: [1]

CC(=O)CC(=O)N(C)C
inactive: [1] | [2] | [3] | [5]

Reference: PubChem BioAssay (EPA / NIEHS)
